Assay results published in PubChem BioAssay (Tox21).
Records with an inconclusive call do not appear. Where a call stands in place of a potency, no number is given. A number with no mark means an inactive call. Active and inactive are the calls of the source. Calls come from the whole dose curve; as a rule, active = well fitted activation curve with a large enough effect in the repeat runs; inconclusive = weak or mixed curves; inactive = flat fitted curve, though single readings scatter.

Experiment: A CellTox Green Cytotoxicity Assay to monitor cytotoxicity in HepG2 cells - 40 hour (AID 1224879); note: nearly all actives have a fitted effect of over 40% in size
Settings: CellTox Green fluorescence; series mostly up to 76.8 µM
From the text: National Center for Advancing Translational Sciences [NCATS]
NIH Chemical Genomics Center [NCGC]
U.S. Environmental Protection Agency [EPA]
National Institutes of Environmental Health Sciences [NIEHS]
National Toxicology Program [NTP]
Cell-based models are critical for drug discovery. Determining the natural cytotoxic effects resulting from test compounds is an essential research activity. A CellTox Green Cytotoxicity Assay to monitor cytotoxicity in real time of continues cell culture during 40 hours of the compound treatment was used to screen Tox21 10K library compounds in HepG2 cells. CellTox Green Cytotoxicity Assay is a nonlytic, homogeneous, biofluorescent method to measure cytotoxicity in cell culture after experimental manipulation. The assay system uses a proprietary asymmetric cyanine dye that is excluded from viable cells but preferentially stains the dead cell's DNA. […] Viable cells produce no appreciable increases in fluorescence. Therefore, the fluorescence signal produced by the binding interaction with dead cell DNA is proportional to cytotoxicity.
The mixture of HepG2 cell suspension and reagents were dispensed at 600cells/6 ul/well in 1536-well tissue culture treated black solid bottom plates using a Multidrop dispenser. After the assay plates were incubated at a 37 C/5% CO2 incubator for 5 hours, 23 nL of compounds dissolved in DMSO, positive and negative controls was transferred to the assay plate by a pintool work station. The plates were incubated at 37 C for 40 hours. The fluorescence intensity were measured at 0h, 8h, 16h, 24h, 32h and 40h time points using ViewLux plate reader during compound treatment.
Potency is the fitted concentration of half-maximal effect.

Structure (SMILES) | Potency | cytotoxicity increase
CCC(Br)(CC)C(=O)NC(N)=O | inactive | 
O=C1C(Cl)C(CCl)CN1c1cccc(C(F)(F)F)c1 (stereo not given) | inactive | 
O=C1C(=O)c2cccc3cccc1c23 | inactive | 
O=[N+]([O-])c1ccccc1CCl | inactive | 
OCCCBr | inactive | 
COP(=S)(OC)Oc1cc(Cl)c(I)cc1Cl | inactive | 
BrCCCCBr | inactive | 
CC(C)(C)C(O)C(Oc1ccc(Cl)cc1)n1cncn1 (stereo not given) | 43.6 µM (active) | 
CC(C)(Cl)[N+](=O)[O-] | inactive | 
C=CCC1([C@H](C)CCC)C(=O)NC(=O)NC1=O | inactive | 
CC(C)O.CC(C)O.OCCN(CCO)CCO.OCCN(CCO)CCO.[Ti] | inactive | 
CCOP(O)OCC | inactive | 
CN1C[C@H](CNC(=O)OCc2ccccc2)C[C@@H]2c3cccc4c3c(cn4C)C[C@H]21 | 23.9 µM (active) | 
Cc1ccc2ccccc2c1 | inactive | 
CC(C)N(CCC(C(N)=O)(c1ccccc1)c1ccccn1)C(C)C (stereo not given) | inactive | 
O=S1(=O)OC(c2cc(Br)c(O)c(Br)c2)(c2cc(Br)c(O)c(Br)c2)c2ccccc21 | inactive | 
CCOP(=O)(OCC)O/C(=C/Cl)c1ccc(Cl)cc1Cl | inactive | 
O=C1CN=C(c2ccccc2)c2cc(Cl)ccc2N1CC1CC1 | inactive | 
[O-][Cl+]O | inactive | 
CCOc1nc(F)cc2nc(S(=O)(=O)Nc3c(Cl)cccc3Cl)nn12 | inactive | 

Structure (SMILES) | Potency | cytotoxicity increase
COc1nn(C(=O)NS(=O)(=O)c2ccccc2OC(F)(F)F)c(=O)n1C | 39.9 µM (active) | 
CNC(C)Cc1ccccc1OC (stereo not given) | inactive | 
CO[C@@H]1[C@H](OC(=O)NC(=O)CCl)CC[C@]2(CO2)[C@H]1[C@@]1(C)O[C@@H]1CC=C(C)C |  | -2% [at 15.8 µM]
CCCCCCCCOC(=O)c1ccc(C(=O)OCCCCCCCC)c(C(=O)OCCCCCCCC)c1 | inactive | 
CN(C)c1ccc(N(C)C)cc1 | inactive | 
Cl/C=C\Cl | inactive | 
CO/N=C(/C(=O)OC)c1ccccc1COc1ccccc1C | inactive | 
COc1cc(Cl)c(OC)cc1Cl | inactive | 
O=C(Nc1ccccc1)Nc1cnns1 | inactive | 
Cl/C=C\C[N+]12CN3CN(CN(C3)C1)C2 | inactive | 
Clc1cc(C(Cl)(Cl)Cl)cnc1Cl | 34.7 µM (active) | 
CC(C)=CCOc1c2occc2cc2ccc(=O)oc12 | inactive | 
CCOC(=O)CBr | inactive | 
C#CCOC(C(=O)OCCN(C)C)(c1ccccc1)c1ccccc1 | inactive | 
O=[N+]([O-])c1cc(C(F)(F)F)cc([N+](=O)[O-])c1Cl | inactive | 
N#Cc1ccc(Cl)cc1 | inactive | 
CCOc1ccc(C(C)(C)COCc2cccc(Oc3ccccc3)c2)cc1 | inactive | 
CCOP(=S)(OCC)Oc1nc(Cl)c(Cl)cc1Cl | inactive | 
Clc1cccc(SC2CCNCC2)n1 | inactive | 
COP(=S)(OC)Oc1ccc([N+](=O)[O-])cc1Cl | inactive | 
